Most compounds without a hit are left out; they make up all but 2.4% or so of the library.
Cruzain inh noDet: blocks cruzain activity in detergent-free assay | P25779 | purified cruzain, Z-FR-AMC fluorescence, no detergent | AID 1476 | hit rate 2.3% among 200,000 | Potency, µM, inactives show max response, negative = inhibition, actives largely listed as inhibitors;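 also: plate controls were enzyme without inhibitor for no effect and buffer without enzyme for full effect; nearly all actives have a fitted effect of over 40% in size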
Target sequence (P25779 123-467 limits assumed): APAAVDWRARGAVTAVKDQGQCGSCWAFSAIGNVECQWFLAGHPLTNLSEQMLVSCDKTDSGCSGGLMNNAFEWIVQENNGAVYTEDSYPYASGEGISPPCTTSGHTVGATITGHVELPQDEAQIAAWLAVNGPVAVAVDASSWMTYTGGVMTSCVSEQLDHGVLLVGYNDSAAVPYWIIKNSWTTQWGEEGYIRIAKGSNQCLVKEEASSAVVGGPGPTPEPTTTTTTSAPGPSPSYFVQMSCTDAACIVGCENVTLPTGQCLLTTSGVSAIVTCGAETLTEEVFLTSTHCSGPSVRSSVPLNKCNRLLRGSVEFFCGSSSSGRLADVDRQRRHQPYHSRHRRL
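Purified cruzain at 1.5 nM, pre-incubated 15 min with compound at room temperature in 100 mM sodium acetate pH 5.5, 5 mM DTT, 0.00005% Triton X-100. Reaction started with 2 uM Z-FR-AMC; AMC fluorescence increase over 60 s gives rate.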
Cruzain Triton: blocks cruzain activity in presence of Triton detergent | hit rate 0.43% among 200,000 | purified cruzain, Z-FR-AMC fluorescence, 0.01% Triton | P25779 | Potency, µM, for the others: max response, negative = inhibition, hits mostly inhibitors;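 also: plate controls were neutral wells for no effect and buffer without enzyme for full effect; nearly all actives have a fitted effect of over 40% in size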
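Purified cruzain (1.5 nM final) was preincubated with compounds for 15 min at room temperature in 100 mM sodium acetate pH 5.5, 5 mM DTT, 0.01% Triton X-100. Reaction started with 2 uM Z-FR-AMC; AMC fluorescence change over 60 s gave activity.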
* marks the source's active call; other numbers are inactive results; ? = inconclusive. Calls follow the shape of the dose curve; as a rule, active = well fitted curve in the direction sought with a large enough effect; inconclusive = small, poorly fitted or top-dose-only effect, or another doubt; inactive = no such curve, though single readings can be large; an effect the other way counts as inactive or inconclusive. Potency is read from the fitted curve at half-maximal effect.

SMILES	Cruzain inh noDet	Cruzain Triton
COc1ccccc1-c1csc(NC(=O)c2cc(-c3cccs3)nc3ccccc23)n1	3.98µM*	-3.0%
COc1ccccc1NC(=O)c1ccc(S(=O)(=O)N2CCCC2)cc1	-0.6%	-0.8%
COC(=O)CC[C@@H](C)C1CC[C@H]2[C@H]3CC[C@H]4C[C@@H]5CCC4(C)[C@@]3(O5)[C@@H](Br)[C@@H](Br)[C@@]12C (stereo not given in full)	-14.0%	-2.5%
COCCn1c(C)cc(C(=O)COC(=O)CNC(=O)c2ccccc2)c1C	-29.6%	?
CCOc1cccc(C2c3[nH]c4ccccc4c3CCN2C(=O)CSc2ccccc2)c1 (stereo not given)	?	3.3%
COc1cc(NC(=O)N2CCc3c(sc4c3CCCC4)C2c2ccccc2)cc(OC)c1OC (stereo not given)	?	-3.1%
COc1ccc(C2=C(C(C)=O)Sc3nnc(-c4ccc(Cl)cc4)n3N2C(C)=O)cc1OC	1.2%	-1.1%
Cc1ccc(C(=O)N2CCN(c3ccc(NC(=O)CSc4ccc(Cl)cc4)cc3)CC2)cc1	5.7%	-3.7%
COc1cc(C2SCCCCCCCCCCSC(c3ccc(O)c(OC)c3)SCCCCCCCCCCS2)ccc1O (stereo not given)	-6.6%	-0.9%
CCCNC(=O)C1CCC(Cn2c(=O)c3sccc3n(CC(=O)N(CC)CC)c2=O)CC1 (stereo not given)	12.1%	3.3%
COc1ccc(-c2nc3cnc(N(C)C)nc3n(C)c2=O)cc1	-6.6%	0.2%
CN(C)Cc1ccc(C(C)(C)C)cc1-c1cc(C(C)(C)C)ccc1CN(C)C	-6.0%	0.4%
C/C(=C/CCC(C)[C@H]1CC[C@@]2(C)C3=C(CC[C@]12C)[C@@]1(C)CCC(=O)C(C)(C)[C@@H]1CC3)C(=O)O (stereo not given in full)	25.1µM*	-6.1%
Cc1cccc(N2CCN(C(c3ccc(F)cc3)c3nnc(-c4ccccc4)o3)CC2)c1C (stereo not given)	?	-2.5%
COc1cc(/C=N/NC(N)=O)ccc1OCC(=O)Nc1ccc(C)c(C)c1	-22.0%	-5.0%
CCc1ccc2occ(CC(=O)Nc3c(C(=O)Nc4ccc(Cl)cc4)oc4ccccc34)c2c1	10µM*	-1.9%
CN1C(=O)C(/C(N)=N/NC(=O)c2ccccc2)C2CC1(C)Oc1ccccc12 (stereo not given)	-1.7%	-2.3%
CSCCC(NC(=O)c1ccc([N+](=O)[O-])cc1Cl)C(=O)OCC(=O)N(C)C (stereo not given)	-22.9%	-23.6%
C/C(=N\Nc1nc(-c2cc(C)ccc2C)cs1)c1cc2ccccc2oc1=O	25.1µM*	?
O=C(Nc1sc2c(c1-c1nc3ccccc3[nH]1)CCCC2)C1CCCC1	12.6µM*	-5.3%
O=S(=O)(O)CCCc1cccc2ccccc12	-0.6%	3.5%
O=C(/C(=C(/[O-])c1ccccc1)[n+]1ccccc1)c1ccc([N+](=O)[O-])cc1	-19.4%	-4.6%
Cc1ccc(CNC(=O)c2cc3c(=O)n(C)c4ccccc4c3n2C)cc1	?	9.5%
COc1cccc(C(=O)Nc2nc(-c3ccc(Br)cc3)ns2)c1	25.1µM*	-2.0%
CCOC(=O)CNC(=O)c1ccc2c(c1)OCCO2	-4.4%	8.3%
SMILES	Cruzain inh noDet	Cruzain Triton
O=C(Nc1nc(-c2ccc(Cl)s2)cs1)c1ccccc1	-2.9%	-0.6%
Cc1cc(C)c(Cn2c(=O)n(CCCCCC(=O)NCc3ccc4c(c3)OCO4)c(=O)c3sccc32)c(C)c1	-5.0%	-1.6%
Cc1ccc(CNC(=O)c2ccc3nc4[nH]c5ccccc5c4nc3c2)cc1	25.1µM*	-5.8%
COc1ccc2c(=O)c3c(=O)n(Cc4ccco4)c(C(C)C)nc3oc2c1	31.6µM*	?
O=C(c1ccco1)c1cc2c(ccc3ccccc32)oc1=O	-4.2%	3.8%
Cc1ccccc1NC(=O)CSc1nc2nccnc2c(=O)n1CCc1c[nH]c2ccccc12	?	-3.9%
CC1CCCN(CCC(=O)c2ccc(Br)cc2)C1 (stereo not given)	5.01µM*	?
Cc1occc1C(=O)N=Nc1c(O)n(C)c2ccccc12	-7.7%	-5.2%
Fc1cccc(Cl)c1Cn1c(-c2cccs2)nc2ccccc21	4.5%	-10.0%
CC(=O)Nc1ccc(Cl)c(C(N)=O)c1	4.9%	-1.2%
CCCCOc1ccc(C(=O)NCCc2csc3nc(-c4ccccc4F)nn23)cc1	21.4%	-6.8%
CCOC(=O)CN1C=C(c2ccc3ccccc3n2)C(C[N+](=O)[O-])c2ccccc21 (stereo not given)	25.1µM*	-3.7%
COc1cccc(-c2nnc3n2N=C(c2cccc(Br)c2)CS3)c1	7.94µM*	3.5%
CCCCOc1ccccc1CC1C(=O)Nc2ccc(Br)cc21 (stereo not given)	-0.9%	-15.5%
Cc1nc(C(=O)Nc2cc(Cl)ccc2Cl)nn1-c1cc(OC(C)C)c(Cl)cc1Cl	25.1µM*	3.6%
CCOc1cccc(C(=O)Nc2nc(-c3ccc(S(=O)(=O)N4CCOCC4)cc3)cs2)c1	?	-7.4%
CCCNC(=O)c1cc2c3ccccc3n(C)c2s1	-2.5%	-17.9%

Bioassay records as filed in PubChem.
